# Bioassay records as filed in PubChem.
# Tau fluor cs = counter-screen for tau fibril formation inhibitors; Potency, µM (doses to about 57.7 µM), without a hit: top-dose activity change, negative = decrease; tau K18 P301L Alexa594 fluorescence, heparin fibrillization; AID 1463; 280,000 tested, 0.93% active; also: potency is read from the fitted curve at half-maximal effect; nearly all actives have a fitted effect of over 55% in size
#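 Human K18 P301L tau (15 uM unlabeled plus 0.24 uM Alexa 594-labeled, final) in 100 mM sodium acetate pH 7 was mixed with compound and 20 uM heparin and incubated 6 hr at 37 C.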
# Coupling enz = inhibits coupling enzyme system, counter-screen for aldolase hits; 290,000 tested, 0.67% active; coupling enzyme system counterscreen, AmpLite Red fluorescence; activity change, negative = inhibition, % at 58.2 µM, hits read low; in the data active = activity change below about -30%
#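 Activity here indicates interference with the coupling reaction, not aldolase inhibition. Compounds at 57.5 uM final met coupling enzymes for 10 min at RT; substrate and AmpLite Red detection followed, with a 525/598 nm fluorescence read after 20 min.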
# Tau fibril FP = inhibitors of human tau fibril formation; Potency, µM (highest dose often 57.7 µM), for inactives: at the top dose activity, negative = inhibition, most hits filed as inhibitors; K18 P301L tau heparin fibrillization, Alexa594 FP, 6 h; 280,000 tested, 0.39% active; P10636; AID 1468; also: potency is read from the fitted curve at half-maximal effect; nearly all actives have a fitted effect of over 55% in size
# Target sequence (P10636 561-689 P618L limits assumed): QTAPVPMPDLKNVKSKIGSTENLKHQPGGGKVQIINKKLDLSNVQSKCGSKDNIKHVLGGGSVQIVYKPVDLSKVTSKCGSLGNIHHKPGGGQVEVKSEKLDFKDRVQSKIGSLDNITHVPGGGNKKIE
#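 Human tau K18 […] P301L fragment, 15 uM unlabeled plus 0.24 uM Alexa 594-labeled tau (final), with compound and 20 uM heparin in 100 mM sodium acetate pH 7; 6 hr at 37 C, then Alexa 594 FP read.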
# Sfp PPTase inh = inhibitors of Bacillus subtilis Sfp phosphopantetheinyl transferase | Q9F4F7 | Biochemical Sfp PPTase activity, qHTS | Potency, µM, without a hit: largest response in the series, negative = inhibition, usual class: inhibitors | 310,000 tested, 3.5% active | AID 1490;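 also: the enzyme is Sfp with the accession as filed and its product quenches rhodamine fluorescence; potency is read from the fitted curve at half-maximal effect; 0% = enzyme reaction without inhibitor and -100% = no enzyme wells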
#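 Fluorescence-quenching assay: 15 nM Sfp-PPTase preincubated 15 min at room temperature with compound, then 5 uM rhodamine-CoA and 12.5 uM BHQ-2-labelled YbbR peptide added. Fluorescence (ex 525/em 598 nm) read at start and after 30 min; difference gives rate.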
# Tau fibril ThT = tau fibrillization inhibition (ThT binding) | P10636 | recombinant tau K18 P301L (four-repeat tau fragment), heparin-induced fibrillization, ThT fluorescence | Potency, µM (doses to about 57.4 µM), for inactives: at the highest dose activity, negative = inhibition, hits mostly inhibitors | 270,000 tested, 2.1% active; also: potency is read from the fitted curve at half-maximal effect; nearly all actives have a fitted effect of over 55% in size
#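 K18 P301L tau (15 uM + 0.24 uM Alexa 594-tagged), heparin 20 uM, NaOAc pH 7, 6 h 37 C; ThT 30 uM, 1 h RT, ex 450/em 510 nm.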
# * = called active by the depositor; ? = inconclusive; / = no result given; [ ] = dose if it differs, or a comment. Sampled rows, rich in hits. Any-hit rate of the full collection: about 5.2%. Unless noted, calls follow the shape of the dose curve; as a rule, active = well fitted curve in the direction sought with a large enough effect; inconclusive = small, poorly fitted or top-dose-only effect, or another doubt; inactive = no such curve, though single readings can be large; an effect the other way counts as inactive or inconclusive. Unless noted, % is scaled to controls: 0 for no effect and ±100 for the full control effect.
SMILES,Tau fluor cs,Coupling enz,Tau fibril FP,Sfp PPTase inh,Tau fibril ThT
CC[n+]1ccccc1/C=C1\Sc2ccc(C)cc2N1C,/,1,/,-9%,/
CCc1cc2cc(C)cc(C)c2[nH]c1=S,-11%,-1,-1%,56µM*,-18%
Cc1ccc(-c2ccc(C(=O)O)o2)cc1Cl,11%,15,10%,-5%,9%
Cc1sc2nc(SCC(=O)NCc3ccco3)n(C)c(=O)c2c1C,-4%,3,1%,10%,-5%
COc1ccc(-c2nc(CNC(=O)Nc3ccccc3)c(C)o2)cc1,-18%,/,-14%,/,-2%
C=CCOc1ccc(/C=C2/C(=O)ON=C2C)cc1OC,/,3,/,45µM*,/
N#Cc1c(NC(=O)c2ccc(Br)o2)n(-c2ccccc2)c2nc3ccccc3nc12,-26%,-31*,-14%,-7%,25µM*
Cc1ccccc1NC(=O)Cn1nc(-c2ccc(F)cc2)c2cnc3ccccc3c21,-9%,/,-14%,/,-16%
CCN(c1ccccc1)c1nc(=O)c2cccnc2s1,-3%,2,1%,-4%,-6%
O=C(CSc1nnc(NC(=O)C2CC(=O)N(c3ccccc3)C2)s1)NCc1ccco1 (centres undefined),/,0,/,-21%,/
O=C(Nc1nccs1)C(Br)C(Br)c1ccccc1 (centres undefined),/,3,/,50µM*,/
COc1ccc2nc(Cl)c(/C=N/Nc3ccccn3)cc2c1,-19%,-2,-3%,16µM*,?
CSc1nn(Cc2ccc(Br)cc2)c(N(C(C)=O)C(C)=O)c1S(=O)(=O)c1ccccc1,-13%,/,?,/,?
COc1ccc(-n2c(=S)[nH]c3cc(C(=O)O)ccc3c2=O)cc1,-3%,11,-4%,-37%,-4%
Cc1cc(S(=O)(=O)N2CCN(Cc3noc(CCC(=O)N4CCCCC4)n3)CC2)ccc1F,-1%,/,3%,/,7%
O=C(NCc1cccs1)c1cccc(Nc2nc3ccc(Br)cc3[nH]2)c1,7.9µM*[quencher],1,?,?,?
Cc1ccc(-c2cc3ncc(C(=O)c4cc([N+](=O)[O-])ccc4O)cn3n2)cc1,-29%,/,3%,/,10µM*
Clc1ccc(-c2csc(N/N=C/c3ccco3)n2)cc1,13µM*[quencher],-1,-4%,?,14µM*
COc1ccc(-c2ccc(/C=C3\C(=O)N(c4ccccc4)N=C3c3ccccc3)o2)c([N+](=O)[O-])c1,?,0,5%,13%,?
C[C@@H](NC(=O)/C(C#N)=C/c1ccc(O)c(O)c1)c1ccccc1,?,5,4%,-28%,?
C=CC1=C2C=C(C3CC3)N(CCN3CCOCC3)C=C2C(=O)C(C)(OC(=O)c2ccco2)C1=O (centres undefined),-1%[11.6 µM],-22,-1%[11.6 µM],16%,-5%[11.5 µM]
C/C=C/C=C\C(=O)Nc1cccc(C2=NOC3(C2)C[C@@H](C(N)=O)N(C(=O)c2cc([N+](=O)[O-])cc([N+](=O)[O-])c2)C3)c1 (some centres undefined),-11%,-4,5%,50µM*,-9%
Cc1ccccc1-n1c(Cn2c(=O)sc3ccccc32)nnc1SCC(=O)N1CCOCC1,-6%,3,1%,18%,-5%
Cc1ccc(C(=O)O)cc1NC(=S)NC(=O)c1ccc(-c2ccc(Cl)cc2)o1,-19%,0,1%,50µM*,/
O=C(CC(Sc1ccc(Br)cc1)C(=O)O)c1ccc(Br)cc1 (centres undefined),/,3,/,35µM*,/
SMILES,Tau fluor cs,Coupling enz,Tau fibril FP,Sfp PPTase inh,Tau fibril ThT
CCCn1c2ccc(C)cc2c2n[nH]c(=S)nc21,/,1,/,40µM*,/
COc1cccc(/C=C/C(=O)c2ccc(C)c([N+](=O)[O-])c2)c1,7%,6,2%,-5%,8%
Cc1nnc(N2C(=O)C(O)=C(C(=O)c3ccco3)C2c2ccc(F)cc2)s1 (centres undefined),-6%,1,-6%,-12%,?
CCC(=O)N(C)/C=C1\Sc2ccccc2C1=O,1%,/,17%,-10%,?
O=C(CN1CC(=O)Nc2ccccc21)Nc1ccc(F)c(F)c1,-13%,-22,-6%,40µM*,-16%
COCCNc1ncnc2ccc(-c3ccccc3C)cc12,/,3,/,79µM*,/
O=C1c2sc3nc4c(c(=O)n3c2C(=O)N1c1ccccc1)CCC4,-7%,2,-4%,?,-6%
NC(=NCCc1c[nH]c2ccccc12)NS(=O)(=O)c1ccc2ccccc2c1,-1%,-36*,4%,-17%,3%
CC(C)C[C@@H](CC(=O)N[C@@H](CCCN)CC(=O)N[C@@H]1CCNC[C@H]1C(=O)N[C@H](CC(=O)N[C@@H](CCC(=O)O)CC(=O)O)Cc1ccccc1)NC(=O)[C@@H]1CNCC[C@H]1N,-6%,-6,7%,-16%,-14%
